Results reported in PubChem BioAssay.
Activity calls are given as the source filed them.

What was measured:
[1] = test system: Plasmodium falciparum Sir2 (PF13_0152, Sir2A); assay: Plasmodium falciparum Sir2A binding compounds – biochemical, small-molecule microarray, 635 nm fluorescence, primary screen (AID 1098); details: fluorescence 635 nm, higher = more signal;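 also: score merges spot fluorescence intensity with its signal-to-noise ratio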
[2] = probe aDKK1 binding to arrayed compounds – biochemical, biotinylated probe, 635/667 nm fluorescence, primary screen (AID 1099); details: small-molecule microarray, higher = more signal;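 also: score merges 667nm spot fluorescence with signal to noise across triplicate slides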
[3] = probe aCHRDL2 binding to arrayed compounds – biochemical, biotinylated probe, 635/667 nm fluorescence, primary screen (AID 1100); details: small-molecule microarray, higher = more signal
[4] = change in splice reporter luminescence, either direction, cell-based, HEK293, spliceosome inhibition project, primary screen (AID 1101); details: HEK293 splicing luciferase reporter, 24 h, higher = more signal, called active from +8 up or from −8 down;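 also: HEK293 cells carrying a splicing-competent luciferase reporter gene; test concentration not given here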
[5] = target: Fibroblast growth factor 10 (Homo sapiens) (UniProt O15520); assay: compounds binding fibroblast growth factor 10 – biochemical, small-molecule microarray, 635 nm fluorescence, primary screen (AID 1102); details: FGF10 binding, fluorescence 635 nm, higher = more signal
[6] = test system: glycogen synthase kinase-3 (GSK3A per assay name; protocol says GSK3B); assay: compounds binding glycogen synthase kinase-3 – biochemical, small-molecule microarray, 635 nm fluorescence, GSK3A, primary screen (AID 1103); details: fluorescence 635 nm, higher = more signal; also: the record names both GSK3A and GSK3B
[7] = target: Epidermal growth factor receptor (Homo sapiens) (UniProt P00533); assay: compounds binding epidermal growth factor receptor – biochemical, small-molecule microarray, 635 nm fluorescence, primary screen (AID 1104); details: EGFR binding, higher = more signal;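 also: score merges 667 nm emission intensity with spot signal to noise over triplicate slides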
[8] = target: Follistatin-related protein 3 (Homo sapiens) (UniProt O95633); assay: compounds binding follistatin-related protein 3 – biochemical, small-molecule microarray, 635 nm fluorescence, primary screen (AID 1105); details: FSTL3 binding, higher = more signal;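 also: score merges emission near 667 nm and signal to noise per printed spot across three slides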
[9] = target: Dickkopf-related protein 1 (Homo sapiens) (UniProt O94907); assay: small molecules binding DKK1 protein – biochemical, small-molecule microarray, 635 nm fluorescence scan, primary screen (AID 1106); details: higher = more signal;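 also: score merges emission near 667 nm with signal to noise over three replicate slides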
[10] = test system: Inhibin beta A chain (activin A); assay: small molecules binding activin A – biochemical, small-molecule microarray, 635 nm fluorescence scan, primary screen (AID 1107); details: INHBA, higher = more signal;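 also: mouse activin A protein probed at 4.33 µg/mL on printed slides; score merges bound-protein fluorescence near 667 nm with spot signal-to-noise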
[11] = test system: Human papillomavirus type 1a protein E7 (residues 44-93); assay: small molecules binding HPV E7 44-93 – biochemical, small-molecule microarray, residues 44-93, 635 nm fluorescence, primary screen (AID 1108); details: fluorescence 635 nm, higher = more signal;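 also: E7 fragment applied at 1 µg/mL in TBST for 1 h at 4 C; score combines spot fluorescence with its signal to noise ratio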
[12] = hepatitis C replication reporter changes, two-sided – Huh7 cells, luciferase reporter, HCV replication inhibitor project, primary screen (AID 1109); details: Huh7 HCV replicon luciferase reporter, 48 h; higher = more signal;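 also: huh7 hepatoma cells harbouring a luciferase neomycin HCV replicon reporter; luciferase luminescence as measure of HCV replicon replication; test concentration not given here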
[13] = target: Left-right determination factor 2 (Homo sapiens) (UniProt O00292); assay: small molecules binding LEFTY2 protein – biochemical, small-molecule microarray, 635 nm fluorescence scan, primary screen (AID 1110); details: higher = more signal
[14] = target: Calmodulin-1 (Homo sapiens) (UniProt P0DP23); assay: small molecules binding calmodulin-1 with EGTA – biochemical, small-molecule microarray, Cy5-labelled CALM1, profiling panel (AID 1111); details: Cy5-CALM1 binding fluorescence, higher = more signal;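 also: labelled calmodulin applied in Tris saline Tween buffer holding calcium plus EGTA and DTT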
[15] = target: Calmodulin-1 (Homo sapiens) (UniProt P0DP23); assay: small molecules binding Ca-loaded calmodulin-1 – biochemical, small-molecule microarray, Cy5-labelled CALM1, plus calcium, artefact control for SMM control-protein annotation, profiling panel (AID 1112); details: Cy5-CALM1 binding fluorescence, higher = more signal;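 also: score merges spot fluorescence with signal to noise from triplicate slides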
[16] = probe aWnt5a binding to arrayed compounds – biochemical, biotinylated probe, 635/667 nm fluorescence, primary screen (AID 1113); details: small-molecule microarray, higher = more signal;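 also: score merges 667 nm fluorescence intensity with signal-to-noise per printed feature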
[17] = probe aShh binding to arrayed compounds – biochemical, biotinylated probe, 635/667 nm fluorescence, primary screen (AID 1114); details: small-molecule microarray, higher = more signal;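 also: probe is biotin-labelled aShh protein from a stem cell growth factor screen; measures binding of labelled protein to compounds printed on the slide; score merges feature fluorescence at 667 nm with signal-to-noise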
[18] = probe aNog binding to arrayed compounds – biochemical, biotinylated probe, 635/667 nm fluorescence, primary screen (AID 1115); details: small-molecule microarray, higher = more signal;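 also: probe is biotinylated aNog protein used at 0.15 µg/mL for 1 h at 4 C; z-score combines 667 nm fluorescence of each spot with its signal to noise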
[19] = target: Torsin-1A-interacting protein 1 (Homo sapiens) (UniProt Q5JTV8); assay: compound microarray binding of lysate hLAP1 – cell lysate, small-molecule microarray, COS7 lysate, 635/667 nm fluorescence, primary screen (AID 1116); details: 635 nm fluorescence, higher = more signal
[20] = target: Alpha-bungarotoxin (Bungarus multicinctus) (UniProt P60615); assay: compounds binding labelled alpha-BTX control protein – biochemical, small-molecule microarray, Alexa647 label, 635/667 nm fluorescence, artefact control for SMM control protein annotation, profiling panel (AID 1117); details: alpha-BTX-A647 binding fluorescence, higher = more signal
Chain of Alpha-bungarotoxin (Bungarus multicinctus) (P60615 whole entry, looked up): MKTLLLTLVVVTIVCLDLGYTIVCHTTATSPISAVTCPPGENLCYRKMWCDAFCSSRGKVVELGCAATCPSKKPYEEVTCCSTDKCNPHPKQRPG

Chain of Left-right determination factor 2 (Homo sapiens) (O00292 whole entry, looked up): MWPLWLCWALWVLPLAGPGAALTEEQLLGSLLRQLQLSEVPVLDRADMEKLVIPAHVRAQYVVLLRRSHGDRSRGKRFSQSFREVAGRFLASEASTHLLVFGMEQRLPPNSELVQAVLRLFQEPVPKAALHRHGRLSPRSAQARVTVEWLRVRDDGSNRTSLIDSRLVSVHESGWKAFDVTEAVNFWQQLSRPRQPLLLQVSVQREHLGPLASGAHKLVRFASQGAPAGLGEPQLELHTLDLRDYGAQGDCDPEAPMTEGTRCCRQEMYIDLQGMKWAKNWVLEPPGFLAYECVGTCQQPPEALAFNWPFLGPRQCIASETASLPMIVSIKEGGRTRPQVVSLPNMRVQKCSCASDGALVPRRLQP
Chain of Fibroblast growth factor 10 (Homo sapiens) (O15520 whole entry, looked up): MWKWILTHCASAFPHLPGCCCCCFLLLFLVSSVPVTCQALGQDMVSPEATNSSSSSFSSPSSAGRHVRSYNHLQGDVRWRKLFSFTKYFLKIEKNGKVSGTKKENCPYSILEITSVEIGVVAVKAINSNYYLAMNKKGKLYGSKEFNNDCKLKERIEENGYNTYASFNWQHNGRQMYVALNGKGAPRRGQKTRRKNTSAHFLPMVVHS
Chain of Epidermal growth factor receptor (Homo sapiens) (P00533 whole entry, looked up): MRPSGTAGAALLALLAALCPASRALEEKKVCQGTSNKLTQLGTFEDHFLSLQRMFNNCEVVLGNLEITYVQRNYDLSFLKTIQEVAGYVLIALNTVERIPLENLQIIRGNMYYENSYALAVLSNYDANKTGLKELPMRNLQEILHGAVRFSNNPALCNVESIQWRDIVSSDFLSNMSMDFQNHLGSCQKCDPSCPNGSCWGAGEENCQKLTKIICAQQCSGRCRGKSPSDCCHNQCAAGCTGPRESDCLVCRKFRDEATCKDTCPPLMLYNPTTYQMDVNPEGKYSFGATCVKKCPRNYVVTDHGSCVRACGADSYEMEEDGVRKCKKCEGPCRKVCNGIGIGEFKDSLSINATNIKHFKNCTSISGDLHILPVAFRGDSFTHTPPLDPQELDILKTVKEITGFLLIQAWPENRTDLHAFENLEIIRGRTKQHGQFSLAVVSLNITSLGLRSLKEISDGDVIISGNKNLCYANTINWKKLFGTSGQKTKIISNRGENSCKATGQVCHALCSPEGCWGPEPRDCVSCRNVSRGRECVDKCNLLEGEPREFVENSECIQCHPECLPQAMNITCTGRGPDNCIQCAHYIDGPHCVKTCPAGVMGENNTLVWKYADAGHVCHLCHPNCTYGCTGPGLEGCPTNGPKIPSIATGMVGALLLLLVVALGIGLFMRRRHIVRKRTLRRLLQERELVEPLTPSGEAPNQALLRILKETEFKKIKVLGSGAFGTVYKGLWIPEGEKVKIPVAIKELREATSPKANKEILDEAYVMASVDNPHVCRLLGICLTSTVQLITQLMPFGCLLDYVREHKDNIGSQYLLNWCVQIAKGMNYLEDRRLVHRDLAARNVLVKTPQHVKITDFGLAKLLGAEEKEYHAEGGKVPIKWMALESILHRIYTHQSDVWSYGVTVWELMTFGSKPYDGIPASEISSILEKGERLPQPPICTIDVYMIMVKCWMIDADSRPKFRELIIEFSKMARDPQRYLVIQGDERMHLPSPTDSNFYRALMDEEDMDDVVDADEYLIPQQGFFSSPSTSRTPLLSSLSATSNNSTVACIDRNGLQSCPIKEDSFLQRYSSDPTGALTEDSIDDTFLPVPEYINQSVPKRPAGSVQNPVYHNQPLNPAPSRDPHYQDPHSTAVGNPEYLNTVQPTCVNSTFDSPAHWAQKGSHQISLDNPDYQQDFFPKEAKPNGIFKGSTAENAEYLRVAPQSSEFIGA
Chain of Dickkopf-related protein 1 (Homo sapiens) (O94907 whole entry, looked up): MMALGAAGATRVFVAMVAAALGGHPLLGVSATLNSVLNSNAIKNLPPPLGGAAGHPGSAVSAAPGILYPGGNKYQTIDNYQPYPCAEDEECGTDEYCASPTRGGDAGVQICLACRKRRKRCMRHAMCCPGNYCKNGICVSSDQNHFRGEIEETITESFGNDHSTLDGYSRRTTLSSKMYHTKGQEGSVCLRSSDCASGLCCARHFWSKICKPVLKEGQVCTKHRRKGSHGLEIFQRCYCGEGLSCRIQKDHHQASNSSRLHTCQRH
Chain of Torsin-1A-interacting protein 1 (Homo sapiens) (Q5JTV8 whole entry, looked up): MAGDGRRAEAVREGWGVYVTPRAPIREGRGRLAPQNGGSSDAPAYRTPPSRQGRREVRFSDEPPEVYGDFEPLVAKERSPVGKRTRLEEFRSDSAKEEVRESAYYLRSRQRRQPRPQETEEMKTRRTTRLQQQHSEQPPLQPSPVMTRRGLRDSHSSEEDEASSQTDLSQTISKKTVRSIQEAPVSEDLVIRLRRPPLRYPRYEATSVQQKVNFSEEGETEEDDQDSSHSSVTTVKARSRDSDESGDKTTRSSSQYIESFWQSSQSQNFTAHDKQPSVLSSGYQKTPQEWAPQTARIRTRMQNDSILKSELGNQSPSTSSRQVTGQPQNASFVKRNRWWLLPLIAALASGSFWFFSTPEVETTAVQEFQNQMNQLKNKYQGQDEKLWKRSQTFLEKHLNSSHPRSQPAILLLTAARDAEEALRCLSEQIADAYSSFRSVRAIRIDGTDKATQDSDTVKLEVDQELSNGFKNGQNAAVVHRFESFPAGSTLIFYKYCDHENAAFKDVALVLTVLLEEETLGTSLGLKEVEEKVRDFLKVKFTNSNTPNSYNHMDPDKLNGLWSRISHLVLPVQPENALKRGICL
Chain of Follistatin-related protein 3 (Homo sapiens) (O95633 whole entry, looked up): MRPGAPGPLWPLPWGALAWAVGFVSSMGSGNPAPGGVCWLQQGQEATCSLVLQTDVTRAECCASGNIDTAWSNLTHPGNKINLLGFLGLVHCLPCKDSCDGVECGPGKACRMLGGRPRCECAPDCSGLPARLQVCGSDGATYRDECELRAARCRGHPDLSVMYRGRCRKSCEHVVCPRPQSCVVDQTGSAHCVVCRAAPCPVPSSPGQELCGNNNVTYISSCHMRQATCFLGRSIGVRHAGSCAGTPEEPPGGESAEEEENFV

Compound | composite z-score [1] | composite z-score [2] | composite z-score [3] | z-score [4] | composite z-score [5] | composite z-score [6] | composite z-score [7] | composite z-score [8] | composite z-score [9] | composite z-score [10] | composite z-score [11] | z-score [12] | composite z-score [13] | composite z-score [14] | composite z-score [15] | composite z-score [16] | composite z-score [17] | composite z-score [18] | composite z-score [19] | composite z-score [20]
C=C[C@@H](OC)[C@H](OC(=O)Nc1ccc(SC)cc1)c1ccc(O)c(F)c1 | 1.2 | -0.0849 | 0.293 | -1.17 (inactive) | 0.588 | 0.288 | -0.198 | 0.213 | 0.19 | 0.312 | 1.33 | 0.362 | -0.374 | -0.25 | -0.479 | -0.142 | -0.0626 | 0.0553 | 0.345 | 1.22
COc1cc2c(cc1O)C(C)N(Cc1ccc([N+](=O)[O-])o1)CC2 (stereo not given) | 1.38 | 0.749 | 0.879 | 0.286 (inactive) | 0.675 | 0.899 | -0.459 | 0.574 | -0.0673 | 1.31 | 1.28 | -0.616 | 0.0215 | 2.21 | 1.21 | 0.138 | -0.153 | -0.335 | 0.961 | 1.95
COc1cc(OC)c(C(O)C2C=CC3C(=O)N(c4ccccc4)C(=O)C3N2Nc2ccccc2)cc1Br (stereo not given) | 1.53 | 0.184 | 0.612 | 0.528 (inactive) | 0.247 | 0.176 | -0.487 | 0.39 | -0.386 | 0.791 | 1.4 | -0.801 | -0.263 | 1.02 | 0.285 | -0.0346 | -0.138 | -0.0604 | 0.474 | 0.665
CCCCCCCCCCC(O)C1C=CC2C(=O)N(C)C(=O)C2N1NC(=O)OC(C)(C)C (stereo not given) | 0.18 | -0.0906 | 0.0331 | 11.3 (active) | -0.737 | 0.386 | -0.0167 | -0.112 | -0.145 | 0.417 | 1.17 | -2.54 | 0.186 | 1.41 | 0.953 | -0.0684 | 0.445 | 0.3 | -0.122 | 0.294
COC(=O)C(CC#Cc1ccc2c(c1)[C@]1(C(=O)N2)[C@H](C(=O)N2CCN(c3ncccn3)CC2)[C@H]2C(=O)O[C@H](c3ccccc3)[C@H](c3ccccc3)N2[C@@H]1c1ccc(OCCO)cc1)C(=O)OC | 1.22 | 0.0224 | -0.0434 | -0.152 (inactive) | 1.17 | 0.994 | 0.68 | 1.39 | 0.612 | 0.0693 | 1.45 | -1.7 | 0.839 | 0.918 | 0.245 | -0.0792 | -0.144 | 0.0574 | 0.624 | 2.21
O=C(CS)NCCCCCCNC(=O)[C@H]1C[C@H]2C(=O)N[C@@H](Cc3ccccc3)C(=O)N2[C@H]1c1ccc(O)cc1 | 1.67 | -0.249 | -0.0488 | -0.239 (inactive) | 1.39 | 0.992 | 0.0478 | 0.333 | 0.75 | -0.95 | 1.39 | -0.53 | 0.656 | -0.123 | -0.426 | -0.1 | -0.339 | -0.493 | 0.0397 | 0.329
COCCOC(=O)N1C(=O)[C@@]2(c3cc(C#CC4=CCCCC4)ccc31)[C@H](C(=O)N1CCCCCCC1)[C@H]1C(=O)O[C@H](c3ccccc3)[C@H](c3ccccc3)N1[C@@H]2c1ccc(O)cc1 | 0.376 | 0.923 | 1 | -0.802 (inactive) | 0.277 | 0.409 | 0.285 | 0.735 | 0.163 | 1.41 | 1.26 | -1.35 | 0.134 | 0.765 | 0.522 | -0.001 | 0.156 | -0.0901 | 0.775 | 0.743
O=C1C2C=CC(C(O)c3ccccc3)N(Nc3ccccc3F)C2C(=O)N1c1ccccc1 (stereo not given) | 0.797 | -0.168 | 0.24 | -0.245 (inactive) | 0.311 | -0.178 | 0.223 | 0.341 | 0.0646 | 0.626 | 0.188 | -0.384 | -0.0935 | 0.0824 | -0.537 | -0.15 | -0.0626 | -0.341 | 0.178 | 0.204
CC1=C([C@H](O)CCc2ccccc2)[C@H](CO)[C@@H]2C(=O)N(C)C(=O)[C@@H]2C1 | 0.843 | -0.173 | -0.495 | 0.626 (inactive) | 0.383 | 0.271 | 0.243 | 0.491 | 0.446 | 0.162 | 0.305 | -0.581 | 0.392 | 0.489 | -0.905 | -0.197 | -0.262 | -0.416 | 0.185 | 0.224
C=CCC(OC(C)=O)[C@@H]1[C@@H](N(Cc2ccc(-c3cccc(C(F)(F)F)c3)o2)C(=O)c2ccc(C)cc2)c2cc(OCCCO)ccc2N1C(=O)c1ccc2ccccc2c1 (stereo not given in full) | 0.178 | -0.149 | 0.155 | -0.619 (inactive) | 0.298 | -0.461 | -0.0161 | 0.443 | 0.217 | 1.01 | -0.191 | -0.471 | -0.0584 | -0.287 | -0.208 | 0.0433 | -0.221 | -0.347 | -0.048 | -0.0213
COc1cc(CO)cc(I)c1O[C@H]1C=C(C(=O)NCCO)C[C@@H](NCc2ccc(F)cc2)[C@@H]1O | 0.935 | -0.197 | -0.162 | -1.05 (inactive) | 1.43 | 0.191 | -0.0831 | 0.991 | 0.978 | -0.144 | -1.08 | -4.07 | 0.275 | 0.433 | -0.918 | -0.202 | 0.0684 | -0.506 | 0.0217 | 0.2
